Data: PubChem BioAssay (Tox21)
Values joined by “and” are separate entries in the source; they are usually repeats but may differ in a detail not shown here. Equal values may be shown once. Inconclusive results are not listed. Active and inactive are the calls of the source. Unless noted, calls follow the shape of the dose curve; as a rule, active = well fitted curve in the direction sought with a large enough effect in the repeat runs; inconclusive = weak or mixed curves; inactive = no such curve, though single readings can be large; an effect the other way counts as inactive or inconclusive.

Columns and labels:
[1] = target: Thyrotropin receptor (Homo sapiens) (UniProt P16473); experiment: qHTS assay to identify small molecule agonists of the thyroid stimulating hormone receptor (TSHR) signaling pathway (AID 1224843; calls by dose curve; also: nearly all actives have a fitted effect of over 45% in size)
Method in brief: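 HEK293/TSHR, 800 cells/well; cpd 30 min RT; add cAMP-d2 + anti-cAMP-cryptate, 1 h RT; fluorescence read on plate reader. 15-pt titration, n=3.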

[2] = qHTS assay to identify small molecule agonists of the hypoxia (HIF-1) signaling pathway - cell viability counter screen (AID 1224844; calls by dose curve; also: nearly all actives have a fitted effect of over 50% in size; also: potency is read from the fitted curve at half-maximal effect)
Method in brief: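 Cytotoxicity was measured in parallel with the HRE-driven beta-lactamase readout: after 17 hrs of compound exposure at 37C, HRE-bla ME-180 cells received CellTiter-Glo and luminescence was recorded 30 min later.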

[3] = qHTS assay to identify small molecule agonists of H2AX (AID 1224845; active = well fitted activation curve with a large enough effect in the signal ratio in the repeat runs, not every such curve was filed as active; the % refers to the signal ratio; also: potency is read from the fitted curve at half-maximal effect)
Method in brief: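 Wild-type CHO-K1 cells, plated overnight, exposed 3hr at 37C to 15 concentrations (0.76% DMSO final). Lysed, then HTRF anti-pH2AX (S139) cryptate and anti-H2AX-d2 antibodies, 24 hr room temperature; 665/620 nm emission read.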

[4] = qHTS assay to identify small molecule agonists of H2AX - cell viability counter screen (AID 1224847; calls by dose curve; also: top concentration of the series differs between compounds; nearly all actives have a fitted effect of over 30% in size)
Method in brief: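 For this counter screen, overnight-attached CHO-K1 cells received test compounds (15 concentrations, 0.76% DMSO final); 3 hr later at 37C, CellTiter-Glo reagent was added and luminescence recorded after 30 min at room temperature.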

[5] = A CellTox Green Cytotoxicity Assay to monitor cytotoxicity in HEK293 cells - 0 hour (AID 1224869); also: nearly all actives have a fitted effect of over 50% in size
Method in brief: (§1)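 Cells (HEK293, 600/well) and dye reagent are dispensed together. After 5 h at 37 C, 23 nL compound is pinned in. Plates stay at 37 C for 40 h with fluorescence read at 0h, 8h, 16h, 24h, 32h and 40h.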

[6] = A CellTox Green Cytotoxicity Assay to monitor cytotoxicity in HEK293 cells - 40 hour (AID 1224871); also: nearly all actives have a fitted effect of over 45% in size; also: potency is read from the fitted curve at half-maximal effect
Method in brief: as §1

[7] = A CellTox Green Cytotoxicity Assay to monitor cytotoxicity in HEK293 cells - 24 hour (AID 1224875); also: nearly all actives have a fitted effect of over 45% in size
Method in brief: as §1

[8] = A CellTox Green Cytotoxicity Assay to monitor cytotoxicity in HepG2 cells - 16 hour (AID 1224876); also: nearly all actives have a fitted effect of over 45% in size
Method in brief: (§2)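 Cells and non-lytic dye reagent are dispensed together (600 HepG2 cells/well) and incubated 5 h before DMSO compound transfer. Kinetic fluorescence is then recorded in the same wells during 40 h at 37 C.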

[9] = A CellTox Green Cytotoxicity Assay to monitor cytotoxicity in HepG2 cells - 24 hour (AID 1224878); also: nearly all actives have a fitted effect of over 45% in size; also: potency is read from the fitted curve at half-maximal effect
Method in brief: as §2

[10] = A CellTox Green Cytotoxicity Assay to monitor cytotoxicity in HepG2 cells - 40 hour (AID 1224879); also: nearly all actives have a fitted effect of over 40% in size; also: potency is read from the fitted curve at half-maximal effect
Method in brief: as §2

[11] = qHTS assay to identify small molecule antagonists of the estrogen related receptor (ERR) signaling pathway from Tox21 library (AID 1224848); also: nearly all actives have a fitted effect of over 50% in size
Method in brief: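 Compounds dissolved in DMSO are pin-transferred onto ERR reporter cells (2,000 per well) that have settled for 6 h at 37 C. Plates then incubate 18 h at 37 C before ONE-Glo luciferase reagent and a luminescence read 30 min later.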

[12] = qHTS assay to identify small molecule agonists of the estrogen related receptor (ERR) signaling pathway from Tox21 library (AID 1224849; calls by dose curve; also: nearly all actives have a fitted effect of over 15% in size); conditions: ERR reporter cell line, ONE-Glo luciferase, 18 h; at 92.4 µM (top of the series) unless noted
Method in brief: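 Cells carrying the ERR reporter were plated and allowed to settle for 6 h, exposed to library compounds for 18 h at 37 C, then lysed with ONE-Glo and luminescence measured.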

[13] = qHTS RealTime-Glo MT Cell Viability Assay in HepG2 cells - 24 hour (AID 1224867); also: nearly all actives have a fitted effect of over 50% in size
Method in brief: (§3)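 Luminescence read-out: viable HepG2 cells reduce a prosubstrate to a NanoLuc substrate, giving a signal proportional to live cell number. Reads taken at 0, 8, 16, 24, 32 and 40 h of compound exposure at 37 C.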

[14] = qHTS RealTime-Glo MT Cell Viability Assay in HEK293 cells - 32 hour (AID 1224868); also: nearly all actives have a fitted effect of over 50% in size; also: potency is read from the fitted curve at half-maximal effect
Method in brief: (§4)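 Nonlytic real-time viability readout: viable cells convert prosubstrate to NanoLuc substrate, giving luminescence proportional to live cell number. HEK293, 600 cells/well, compound added after 5 h, continuous culture at 37 C.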

[15] = qHTS RealTime-Glo MT Cell Viability Assay in HepG2 cells - 40 hour (AID 1224870); also: nearly all actives have a fitted effect of over 50% in size
Method in brief: (§5)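 HepG2 cells (600/well) mixed with RealTime-Glo MT reagent, settled 5 h at 37 C/5% CO2 before compound addition. Nonlytic NanoLuc luminescence from viable-cell prosubstrate reduction read repeatedly during 40 h treatment at 37 C.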

[16] = qHTS RealTime-Glo MT Cell Viability Assay in HEK293 cells - 16 hour (AID 1224872); also: nearly all actives have a fitted effect of over 50% in size; also: potency is read from the fitted curve at half-maximal effect
Method in brief: as §4

[17] = qHTS RealTime-Glo MT Cell Viability Assay in HepG2 cells - 8 hour (AID 1224873); also: nearly all actives have a fitted effect of over 55% in size
Method in brief: as §5

[18] = qHTS RealTime-Glo MT Cell Viability Assay in HEK293 cells - 40 hour (AID 1224874); conditions: RealTime-Glo luminescence; max response: stronger effect = lower value; also: nearly all actives have a fitted effect of over 50% in size; also: potency is read from the fitted curve at half-maximal effect
Method in brief: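 Real-time viability in HEK293: signal arises when living cells convert a prosubstrate for NanoLuc in the medium, so luminescence tracks viable cell number. Compound (23 nL, DMSO) added 5 h post-seeding; kinetic reads at 0–40 h, 37 C.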

[19] = qHTS RealTime-Glo MT Cell Viability Assay in HepG2 cells - 32 hour (AID 1224877); also: nearly all actives have a fitted effect of over 55% in size
Method in brief: as §3

[20] = qHTS assay to identify small molecule agonists of the hypoxia (HIF-1) signaling pathway (AID 1224846; active = well fitted activation curve with a large enough effect in the signal ratio in the repeat runs, not every such curve was filed as active; the % refers to the signal ratio)
Method in brief: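 Compounds from the Tox21 10K library, dissolved in DMSO, are tested for induction of a hypoxia response element–controlled beta-lactamase reporter in ME-180 cells. Exposure lasts 17 hrs at 37C after a 5 hr settling period, followed by CCF4-AM FRET substrate.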
% is scaled to controls: 0 for no effect and ±100 for the full control effect.

Sequence of Thyrotropin receptor (Homo sapiens) (P16473 whole entry, looked up): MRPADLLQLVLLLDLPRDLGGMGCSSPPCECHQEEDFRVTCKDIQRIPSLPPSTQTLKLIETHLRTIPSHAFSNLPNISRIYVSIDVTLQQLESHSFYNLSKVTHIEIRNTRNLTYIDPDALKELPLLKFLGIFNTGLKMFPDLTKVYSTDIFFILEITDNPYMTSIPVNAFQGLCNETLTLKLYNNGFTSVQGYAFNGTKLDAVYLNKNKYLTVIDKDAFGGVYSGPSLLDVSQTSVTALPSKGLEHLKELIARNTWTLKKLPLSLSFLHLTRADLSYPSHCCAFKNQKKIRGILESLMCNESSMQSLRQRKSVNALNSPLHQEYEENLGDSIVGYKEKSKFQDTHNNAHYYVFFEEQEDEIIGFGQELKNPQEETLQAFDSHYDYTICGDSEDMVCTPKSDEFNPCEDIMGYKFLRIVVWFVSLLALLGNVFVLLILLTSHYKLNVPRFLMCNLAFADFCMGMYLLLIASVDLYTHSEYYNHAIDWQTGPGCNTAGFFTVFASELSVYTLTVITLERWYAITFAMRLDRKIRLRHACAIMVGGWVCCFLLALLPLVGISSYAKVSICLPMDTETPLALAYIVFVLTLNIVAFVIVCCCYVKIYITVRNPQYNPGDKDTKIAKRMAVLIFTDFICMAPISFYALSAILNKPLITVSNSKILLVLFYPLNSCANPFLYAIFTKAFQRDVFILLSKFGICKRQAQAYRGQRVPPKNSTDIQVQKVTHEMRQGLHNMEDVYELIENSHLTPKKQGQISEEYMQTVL

COCc1c(C(C)C)nc(C(C)C)c(/C=C/[C@@H](O)C[C@@H](O)CC(=O)O)c1-c1ccc(F)cc1
active: Potency [9] 301 nM and 4.32 µM | Potency [10] 379 nM and 4.84 µM
inactive: Potency [1] | Potency [2] | Potency [3] | Potency [4] | Potency [5] | Potency [6] | Potency [7] | Potency [8]

CC1(C)O[C@@H]2C[C@H]3[C@@H]4CCC5=CC(=O)C=C[C@]5(C)[C@H]4[C@@H](O)C[C@]3(C)[C@]2(C(=O)CO)O1
inactive: Potency [1] | Potency [2] | Potency [3] | Potency [4] | Potency [11] | activity change, positive = activation [12] -2.7% [at 42.5 µM] | Potency [13] | Potency [14] | Potency [15] | Potency [16] | Potency [17] | max response [18] -1.67% | Potency [7] | Potency [19] | Potency [9] | Potency [10]

CCOC(=N)CC(=O)OCC
active: Potency [2] 19.5 µM
inactive: Potency [1] | Potency [3] | Potency [4] | Potency [13] | Potency [14] | Potency [5] | Potency [15] | Potency [6] | Potency [16] | Potency [17] | max response [18] -25% | Potency [7] | Potency [8] | Potency [19] | Potency [9] | Potency [10]

CC(=O)OCC(=O)[C@@]12OC(C)(C)O[C@@H]1C[C@H]1[C@@H]3C[C@H](F)C4=CC(=O)C=C[C@]4(C)[C@@]3(F)[C@@H](O)C[C@@]12C
inactive: Potency [1] | Potency [2] | Potency [3] | outcome [20] | Potency [4] | Potency [13] | Potency [5] | Potency [15] | Potency [16] | Potency [8] | Potency [19] | Potency [9] | Potency [10]
active: Potency [6] 26.8 µM

C=CC(=C)CCCC(C)(C)OC(C)=O
inactive: Potency [1] | Potency [2] | Potency [3] | Potency [11] | activity change, positive = activation [12] -5.77% | Potency [13] | Potency [14] | Potency [5] | Potency [15] | Potency [6] | Potency [16] | Potency [17] | Potency [7] | Potency [8] | Potency [19] | Potency [9] | Potency [10]

CC(C)(CCl)c1ccccc1
inactive: Potency [1] | Potency [2] | Potency [3] | outcome [20] | Potency [13] | Potency [14] | Potency [5] | Potency [15] | Potency [6] | Potency [16] | Potency [17] | Potency [7] | Potency [8] | Potency [19] | Potency [9] | Potency [10]

Cc1cnc(C)c(C)n1
inactive: Potency [1] | Potency [2] | Potency [3] | outcome [20] | Potency [13] | Potency [14] | Potency [5] | Potency [15] | Potency [16] | Potency [17] | max response [18] -11.2% | Potency [8] | Potency [19] | Potency [9] | Potency [10]

Nc1nc(Cl)nc2c1ncn2[C@@H]1O[C@H](CO)[C@@H](O)[C@@H]1F
active: Potency [3] 1.56 µM | Potency [14] 4.77 µM | Potency [18] 4.25 µM
inactive: Potency [1] | Potency [2] | outcome [20] | Potency [13] | Potency [5] | Potency [15] | Potency [6] | Potency [17] | Potency [7] | Potency [8] | Potency [19] | Potency [9]

CC#N
inactive: Potency [1] | Potency [2] | Potency [11] | activity change, positive = activation [12] 6.68% | Potency [13] | Potency [14] | Potency [5] | Potency [15] | Potency [6] | Potency [16] | Potency [17] | Potency [7] | Potency [8] | Potency [19] | Potency [9] | Potency [10]

COc1ccc([C@@H]2Sc3ccccc3NC(=O)[C@@H]2O)cc1
inactive: Potency [1] | Potency [2] | outcome [20] | Potency [4] | activity change, positive = activation [12] -18.7% [at 42.5 µM] | Potency [13] | Potency [15] | Potency [6] | Potency [16] | Potency [17] | Potency [7] | Potency [8] | Potency [19] | Potency [9]

C=CC(C)(C)CC(=O)OC
inactive: Potency [1] | Potency [4] | Potency [13] | Potency [5] | Potency [15] | Potency [6] | Potency [17] | Potency [7] | Potency [8] | Potency [19] | Potency [9] | Potency [10]
active: Potency [2] 12.3 µM | Potency [16] 1.38 µM

O=C1OCCN1/N=C/c1ccc([N+](=O)[O-])o1
inactive: Potency [1] | Potency [2] | outcome [20] | Potency [4] | Potency [13] | Potency [14] | Potency [5] | Potency [15] | Potency [6] | Potency [16] | max response [18] 2.01% | Potency [7] | Potency [8] | Potency [19] | Potency [9] | Potency [10]

Cc1ccnc2ccccc12
inactive: Potency [1] | Potency [2] | Potency [4] | Potency [13] | Potency [5] | Potency [15] | Potency [6] | Potency [16] | Potency [17] | max response [18] 6.48% | Potency [7] | Potency [8] | Potency [19] | Potency [9] | Potency [10]

N#C[C@@H]1C[C@@H]2C[C@@H]2N1C(=O)[C@@H](N)C12CC3CC(CC(O)(C3)C1)C2
inactive: Potency [1] | Potency [2] | outcome [20] | Potency [4] | Potency [11] | activity change, positive = activation [12] 0.254% [at 42.5 µM] | Potency [13] | Potency [14] | Potency [5] | Potency [15] | Potency [16] | max response [18] 10.4% | Potency [7] | Potency [8] | Potency [19] | Potency [9] | Potency [10]
